This is part of a sample that, as a whole, favours compounds with a hit. Of some 83,000 tested, about 20% had one in any assay.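 Percent growth is the endpoint: 0 to 100 indicates growth inhibition (40 means 60% inhibition), 0 means no net growth, and negative values indicate cell death.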 Active and inactive are the calls of the source. Rule for the calls: active = growth percent below 10; inactive = the rest.
Assays:
Assay in all cases: NCI-60 one-dose screen, 48 h (100 = growth as untreated, 0 = no growth, -100 = all killed)
Details in all cases: 10 µM unless noted
HCT-15 colon = system: HCT-15 colon
HT29 colon = system: HT29 colon
SNB-75 CNS = system: SNB-75 CNS
SNB-19 CNS = system: SNB-19 CNS
U251 CNS = system: U251 CNS
PC-3 prostate = system: PC-3 prostate
SK-MEL-5 melanoma = system: SK-MEL-5 melanoma
UACC-62 melanoma = system: UACC-62 melanoma
LOX IMVI melanoma = system: LOX IMVI melanoma
SK-MEL-28 melanoma = system: SK-MEL-28 melanoma
SK-MEL-2 melanoma = system: SK-MEL-2 melanoma
EKVX NSCLC = system: EKVX NSCLC
SN12C renal = system: SN12C renal
UO-31 renal = system: UO-31 renal
TK-10 renal = system: TK-10 renal
ACHN renal = system: ACHN renal
CAKI-1 renal = system: CAKI-1 renal
A498 renal = system: A498 renal
CCRF-CEM leukemia = system: CCRF-CEM leukemia
MOLT-4 leukemia = system: MOLT-4 leukemia

Measured: growth

COc1cccc(-c2cnco2)c1OCc1c(C)c(COc2c(OC)cccc2-c2cnco2)c(C)c(COc2c(OC)cccc2-c2cnco2)c1C
active: A498 renal -13.6%
inactive: HCT-15 colon 89.6% | HT29 colon 32.7% | SNB-75 CNS 13% | SNB-19 CNS 67.4% | U251 CNS 40% | PC-3 prostate 71.3% | SK-MEL-5 melanoma 45.3% | UACC-62 melanoma 42.2% | LOX IMVI melanoma 45.6% | SK-MEL-28 melanoma 55.7% | SK-MEL-2 melanoma 60.9% | EKVX NSCLC 52.8% | SN12C renal 51.4% | UO-31 renal 30.8% | TK-10 renal 28.1% | ACHN renal 29.6% | CAKI-1 renal 88.7% | CCRF-CEM leukemia 94.5% | MOLT-4 leukemia 91.2%

N#Cc1c(-c2ccccc2)nc(SCC2CO2)nc1N1CCOCC1 (stereo unspecified)
active: A498 renal -15.2%
inactive: HCT-15 colon 74.2% | HT29 colon 74% | SNB-75 CNS 34.1% | SNB-19 CNS 60.9% | U251 CNS 75.3% | PC-3 prostate 36.1% | SK-MEL-5 melanoma 84.9% | UACC-62 melanoma 51.9% | LOX IMVI melanoma 76.6% | SK-MEL-28 melanoma 64.7% | SK-MEL-2 melanoma 66.9% | EKVX NSCLC 78.4% | SN12C renal 69.9% | UO-31 renal 29.5% | TK-10 renal 68.6% | ACHN renal 59.2% | CAKI-1 renal 38.6% | CCRF-CEM leukemia 96.6% | MOLT-4 leukemia 68.6%

CC(C)CCC[C@@H](C)[C@H]1CCC2C3=CCC4C(=O)C=CC(=O)C4C3CC[C@@]21C (stereo partly specified)
inactive: HT29 colon 11.3% | SNB-19 CNS 38.2% | U251 CNS 11.5% | UACC-62 melanoma 28.7% | SK-MEL-28 melanoma 41.9% | SN12C renal 20.1% | CCRF-CEM leukemia 17% | MOLT-4 leukemia 10.4%
active: HCT-15 colon 3.29% | SNB-75 CNS 7.34% | PC-3 prostate 9.01% | SK-MEL-5 melanoma -48.5% | LOX IMVI melanoma -43.4% | SK-MEL-2 melanoma -16.4% | EKVX NSCLC -10% | UO-31 renal -67.9% | TK-10 renal -36.6% | ACHN renal 4.54% | CAKI-1 renal -56.3% | A498 renal -6.21%

CCOC(=O)C(O)C(O)(c1ccccc1)c1ccccc1 (stereo unspecified)
inactive: HCT-15 colon 98% | HT29 colon 99.7% | SNB-75 CNS 89.7% | SNB-19 CNS 114% | U251 CNS 97.3% | PC-3 prostate 96.8% | SK-MEL-5 melanoma 97.6% | UACC-62 melanoma 98.5% | LOX IMVI melanoma 102% | SK-MEL-28 melanoma 95.8% | SK-MEL-2 melanoma 102% | EKVX NSCLC 100% | SN12C renal 99% | UO-31 renal 91.2% | TK-10 renal 100% | ACHN renal 97.4% | CAKI-1 renal 97% | A498 renal 98.3% | CCRF-CEM leukemia 99.1% | MOLT-4 leukemia 95.1%

O=C(Oc1ccc([N+](=O)[O-])cc1)c1ccc(CBr)cc1
inactive: HCT-15 colon 76.9% | HT29 colon 92.3% | SNB-75 CNS 89.2% | SNB-19 CNS 91.5% | U251 CNS 82.4% | PC-3 prostate 87% | SK-MEL-5 melanoma 95.2% | UACC-62 melanoma 82.2% | LOX IMVI melanoma 67.2% | SK-MEL-28 melanoma 104% | SK-MEL-2 melanoma 101% | EKVX NSCLC 103% | SN12C renal 89.9% | UO-31 renal 83.3% | TK-10 renal 99.3% | ACHN renal 95.2% | CAKI-1 renal 86.2% | A498 renal 86.5% | CCRF-CEM leukemia 68.7% | MOLT-4 leukemia 82.7%

COc1ccc(-c2c(N)n[nH]c2-c2ccccc2O)cc1OC
inactive: HCT-15 colon 115% | HT29 colon 112% | SNB-75 CNS 92.2% | SNB-19 CNS 89.1% | U251 CNS 99.6% | PC-3 prostate 82.7% | SK-MEL-5 melanoma 87.8% | UACC-62 melanoma 99% | LOX IMVI melanoma 96.6% | SK-MEL-28 melanoma 103% | SK-MEL-2 melanoma 88.2% | EKVX NSCLC 92.4% | SN12C renal 104% | UO-31 renal 62.6% | TK-10 renal 98.5% | ACHN renal 102% | CAKI-1 renal 21.6% | A498 renal 118% | CCRF-CEM leukemia 81.8% | MOLT-4 leukemia 97%

CC1(C)CC(=O)c2c(ccc(C(=O)C[C@H](N)CO)c2N)O1
inactive: SNB-75 CNS 75.9% | SNB-19 CNS 34.7% | U251 CNS 14.8% | PC-3 prostate 45.3% | SK-MEL-5 melanoma 47.2% | UACC-62 melanoma 11% | SK-MEL-28 melanoma 38% | SK-MEL-2 melanoma 36.8% | EKVX NSCLC 80% | SN12C renal 32.6% | UO-31 renal 43.4% | TK-10 renal 79.4% | ACHN renal 46.2% | CAKI-1 renal 20.3% | CCRF-CEM leukemia 17.7% | MOLT-4 leukemia 38.5%
active: HCT-15 colon 4.43% | HT29 colon 2.53% | LOX IMVI melanoma -61.7% | A498 renal -16.8%

O=S(=O)(NCCNc1cc(-c2c(-c3cccc(O)c3)nc3sccn23)ccn1)c1ccc(Cl)cc1
inactive: HCT-15 colon 53.2% | HT29 colon 65.7% | SNB-19 CNS 72.7% | U251 CNS 65.9% | PC-3 prostate 49.3% | SK-MEL-5 melanoma 30.7% | UACC-62 melanoma 64.8% | LOX IMVI melanoma 63.2% | SK-MEL-28 melanoma 95.7% | SK-MEL-2 melanoma 79% | EKVX NSCLC 62.1% | SN12C renal 52.8% | TK-10 renal 84.2% | ACHN renal 61.2% | CAKI-1 renal 36.1% | A498 renal 57.1% | CCRF-CEM leukemia 40.1% | MOLT-4 leukemia 33.9%
active: SNB-75 CNS 8.44% | UO-31 renal 3.45%

O=C(/C=C/C12c3ccccc3C(c3ccccc31)C1C(=O)NC(=O)C12)c1ccc(Cl)cc1 (stereo unspecified)
inactive: SNB-19 CNS 17.3% | PC-3 prostate 21.7% | EKVX NSCLC 17.8% | TK-10 renal 12.6% | CAKI-1 renal 33.6% | CCRF-CEM leukemia 11.5% | MOLT-4 leukemia 11.1%
active: HCT-15 colon -43.1% | HT29 colon 7.13% | SNB-75 CNS 8.43% | U251 CNS -10.9% | SK-MEL-5 melanoma -61.5% | UACC-62 melanoma -18.3% | LOX IMVI melanoma -87.9% | SK-MEL-28 melanoma -32.1% | SK-MEL-2 melanoma -7.61% | SN12C renal -14.4% | UO-31 renal -55.2% | ACHN renal -44.8%

CCN(CC)CCCNC(=O)c1ccc(N)cc1
inactive: HCT-15 colon 101% | HT29 colon 100% | SNB-75 CNS 95.5% | SNB-19 CNS 102% | U251 CNS 101% | PC-3 prostate 101% | SK-MEL-5 melanoma 97.7% | UACC-62 melanoma 105% | LOX IMVI melanoma 103% | SK-MEL-28 melanoma 96.8% | SK-MEL-2 melanoma 99% | EKVX NSCLC 104% | SN12C renal 103% | UO-31 renal 78.8% | TK-10 renal 97.8% | ACHN renal 97.3% | CAKI-1 renal 107% | A498 renal 66.3% | MOLT-4 leukemia 85.3%
active: CCRF-CEM leukemia -34.9%

Cc1ccc(NC(=O)C(Cl)Cl)cc1
inactive: HCT-15 colon 105% | HT29 colon 92.7% | SNB-75 CNS 101% | SNB-19 CNS 101% | U251 CNS 94.7% | PC-3 prostate 91.8% | SK-MEL-5 melanoma 99.4% | UACC-62 melanoma 98.6% | LOX IMVI melanoma 99.6% | SK-MEL-28 melanoma 98.2% | SK-MEL-2 melanoma 83.6% | EKVX NSCLC 109% | SN12C renal 98.9% | UO-31 renal 83% | TK-10 renal 94.3% | ACHN renal 100% | CAKI-1 renal 103% | A498 renal 80.9% | CCRF-CEM leukemia 100% | MOLT-4 leukemia 14.2%

O=C(CCl)N1c2cccc3cccc(c23)N(C(=O)CCl)C1c1cn(-c2ccccc2)nc1-c1cccc([N+](=O)[O-])c1
inactive: HCT-15 colon 85.6% | HT29 colon 44.9% | SNB-75 CNS 85.1% | SNB-19 CNS 97.3% | U251 CNS 85% | PC-3 prostate 97.1% | SK-MEL-5 melanoma 98.9% | UACC-62 melanoma 86.8% | LOX IMVI melanoma 26.6% | SK-MEL-28 melanoma 106% | SK-MEL-2 melanoma 111% | EKVX NSCLC 102% | SN12C renal 93.5% | UO-31 renal 66.9% | TK-10 renal 104% | ACHN renal 76.7% | CAKI-1 renal 92.5% | MOLT-4 leukemia 34.7%
active: CCRF-CEM leukemia 8.63%

CC(C)n1nc(C#Cc2cccc(O)c2)c2c(N)ncnc21
active: HCT-15 colon -11.2% | HT29 colon -17.7% | SNB-75 CNS -84.7% | SNB-19 CNS -21.4% | U251 CNS -37.1% | PC-3 prostate -11.8% | SK-MEL-5 melanoma -91.8% | UACC-62 melanoma -88.9% | LOX IMVI melanoma -92.4% | SK-MEL-28 melanoma -47.5% | SK-MEL-2 melanoma -76.9% | EKVX NSCLC -27.1% | SN12C renal -44.3% | UO-31 renal -63.4% | TK-10 renal -87.4% | ACHN renal -47.3% | CAKI-1 renal -66.8% | CCRF-CEM leukemia -21% | MOLT-4 leukemia -36.1%

O=C(/C=C/C12c3ccccc3C(c3ccccc31)C1C(=O)N(c3ccccc3)C(=O)C12)c1ccc(Cl)cc1 (stereo unspecified)
inactive: SNB-75 CNS 72.1% | SNB-19 CNS 39.4% | U251 CNS 19.8% | PC-3 prostate 22.3% | SK-MEL-2 melanoma 22.3% | EKVX NSCLC 22.9% | SN12C renal 19.9% | TK-10 renal 42.8% | CAKI-1 renal 54.2% | CCRF-CEM leukemia 13% | MOLT-4 leukemia 11.9%
active: HCT-15 colon -0.519% | HT29 colon 8.4% | SK-MEL-5 melanoma -55.2% | UACC-62 melanoma 5.42% | LOX IMVI melanoma -81.1% | SK-MEL-28 melanoma 4.17% | UO-31 renal -37.1% | ACHN renal -36.2%

Reference: PubChem BioAssay (NCI)
